Sampled rows, rich in hits. Any-hit rate of the full collection: about 1.2%.
Mito fusion act – blocks mitochondrial division or promotes mitochondrial fusion | hit rate 0.23% among 320,000 | S. cerevisiae fusion-defective mutant growth rescue, CellTiterGlo 48 h | Potency, µM (top dose mostly 46.1 µM), without a hit: top-dose growth rescue (activation), actives largely listed as activators | AID 485298; also: % of control where 0% means no effect; nearly all actives have a fitted effect of over 45% in size
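S. cerevisiae fusion-defective temperature-sensitive mutants (e.g. fzo1-1, mgm1-5) grown 48 h at 37C in YPEG (ethanol/glycerol non-fermentable) medium with 23 nl compound per well; growth rescue read as CellTiterGlo luminescence.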
BRCA1 expr act – BRCA1 expression activation; MCF7-BRCA1-FFLuc reporter, luminescence, 48 h; response scale: scaled: vehicle 0%, 10 µM genistein 100%; Potency, µM (top dose mostly 46.1 µM), for inactives: at the top dose activation, most hits filed as activators; hit rate 1.1% among 380,000; AID 624202; also: nearly all actives have a fitted effect of over 80% in size
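Luminescence from a BRCA1-driven firefly luciferase in MCF7 cells was the read-out, taken 15 min after substrate addition following 48 h compound exposure at 37 °C. Data were normalized to a 10 microM genistein control and DMSO vehicle.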
ERG-DNA inh – inhibitors of human ERG Ets domain-DNA interaction | fluorescence polarization, His-ERG Ets domain / labelled DNA | Potency, µM (top dose mostly 76.9 µM), for inactives: at the highest dose FP activity, negative = inhibition, hits mostly inhibitors | hit rate 0.028% among 370,000 | AID 624246; active = well fitted inhibition curve with a large enough effect in the polarisation, with a control signal flat; inconclusive = small, poorly fitted or top-dose-only effect, or effect the other way, or a change in a side signal; inactive = no such curve, though single readings can be large or run the other way; the % refers to the polarisation;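 also: polarization taken with two DNA probes labelled with fluorescein and Texas red; % of control where 0% means no effect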
Target sequence (P11308 whole entry, looked up, the tested form may be a part): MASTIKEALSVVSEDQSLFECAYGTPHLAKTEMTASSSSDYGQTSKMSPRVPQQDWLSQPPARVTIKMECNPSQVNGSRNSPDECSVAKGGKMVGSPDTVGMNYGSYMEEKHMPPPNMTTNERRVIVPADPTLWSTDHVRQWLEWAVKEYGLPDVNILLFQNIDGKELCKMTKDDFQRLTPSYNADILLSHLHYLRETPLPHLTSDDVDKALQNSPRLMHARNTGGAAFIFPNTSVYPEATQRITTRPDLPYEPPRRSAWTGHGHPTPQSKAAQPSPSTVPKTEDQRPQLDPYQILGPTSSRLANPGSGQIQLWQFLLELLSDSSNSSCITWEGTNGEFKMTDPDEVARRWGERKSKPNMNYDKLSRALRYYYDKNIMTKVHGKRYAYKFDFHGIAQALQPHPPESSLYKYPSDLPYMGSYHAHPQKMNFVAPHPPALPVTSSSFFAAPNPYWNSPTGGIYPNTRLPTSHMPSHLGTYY
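His-tagged ERG Ets domain (1 uM in the protein solution; 300mM KCl, 50mM Tris-HCl, 1mM EDTA, 1mM DTT, pH 7.5) received compound, then a probe mix of 5 nM fluorescein-DNA and 100nM Texas-615-DNA. Fluorescence polarization was read for both dyes.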
B2AR arrestin – beta2AR (human) beta-arrestin recruitment activity; P07550; beta-arrestin recruitment to beta2AR, cell-based reporter; Potency, µM (doses to about 46.1 µM), without a hit: at the highest dose activation, hits mostly activators; hit rate 0.02% among 330,000;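 also: 0% = DMSO controls and full agonism = EC100 isoproterenol or metaproterenol; nearly all actives have a fitted effect of over 65% in size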
* = called active by the depositor; [ ] = remark or other dose. Unless noted, calls follow the shape of the dose curve; as a rule, active = well fitted curve in the direction sought with a large enough effect; inconclusive = small, poorly fitted or top-dose-only effect, or another doubt; inactive = no such curve, though single readings can be large; an effect the other way counts as inactive or inconclusive. Potency is read from the fitted curve at half-maximal effect.

`O=C(COc1ccccc1Cl)NC(=O)NC1CCCC1` gave Mito fusion act 4%, BRCA1 expr act 76% and B2AR arrestin 0%.
Screening COc1ccc(-c2nc(SCc3ccccc3)n(C(=O)c3ccco3)n2)cc1 returned Mito fusion act 1%, BRCA1 expr act inconclusive, ERG-DNA inh -4% and B2AR arrestin 0%.
`COc1ccc(/C=C/C(=O)Nc2cccc(F)c2)cc1` gave ERG-DNA inh 1%.
Screening COc1ccc2cc(C3=CCCCC3)ncc2c1 returned Mito fusion act -12%, BRCA1 expr act 2.8µM*, ERG-DNA inh 11% and B2AR arrestin 0%.
`c1ccn2c(SCc3cn4ccsc4n3)nnc2c1` gave Mito fusion act -2%, BRCA1 expr act 5µM*, ERG-DNA inh 4% and B2AR arrestin 0%.
`CCOc1ccc(C(=O)Nc2ccc(N3CCN(C)CC3)cc2)cc1` gave Mito fusion act 1%, BRCA1 expr act 48%, ERG-DNA inh -8% and B2AR arrestin -1%.
`Clc1cccc(-c2ccc3ncnc(NCc4ccc5c(c4)OCO5)c3c2)c1` gave Mito fusion act inconclusive and B2AR arrestin 0%.
`CC(=O)Nc1cccc(NC(=O)c2cc3ccccc3o2)c1` gave Mito fusion act -2%, BRCA1 expr act 8.9µM*, ERG-DNA inh 0% and B2AR arrestin 0%.
C[n+]1ccc(/C=C/c2ccc([N+](C)(C)C)cc2)c2ccccc21 was read as BRCA1 expr act -66%.
For Cc1occc1C(=O)N/N=C/c1cccs1 the results were Mito fusion act -3%, BRCA1 expr act 13µM* and B2AR arrestin 0%.
Cc1cc(NC(=O)c2ccoc2C)ccc1Br was read as Mito fusion act inconclusive, BRCA1 expr act 85%, ERG-DNA inh -5% and B2AR arrestin 0%.
For CN(C)c1ccc(/C=N/NC(=O)c2ccnn2C)cc1 the results were Mito fusion act -3%, BRCA1 expr act 13µM*, ERG-DNA inh -5% and B2AR arrestin 0%.
Screening C[C@H]1CCC(=O)N(CCSc2ccc(Br)cc2)CC1 returned Mito fusion act 16%, BRCA1 expr act inconclusive, ERG-DNA inh 6% and B2AR arrestin 0%.
Screening O=[N+]([O-])c1nn(-c2ccc3c(c2)OCCO3)n(O)c1=NC1CCCCC1 returned Mito fusion act 13µM*, BRCA1 expr act 10%, ERG-DNA inh 3% and B2AR arrestin 0%.
Screening O=C(CCN1C(=O)c2cccc3cccc(c23)C1=O)NC1CCS(=O)(=O)C1 (stereo not drawn) returned Mito fusion act -1%, BRCA1 expr act 10µM*, ERG-DNA inh 0% and B2AR arrestin -1%.
COc1cccc(/C(C)=N/NC(=O)c2ccc(N(C)C)cc2)c1 was read as Mito fusion act 0%, BRCA1 expr act 4.5µM*, ERG-DNA inh -6% and B2AR arrestin -1%.
Screening C1=Nc2ccccc2/C1=C/c1c[nH]c2ccccc12 returned BRCA1 expr act -22%.
O=C(NCc1cccs1)Nc1ccc(Cl)cc1 was read as Mito fusion act 4%, BRCA1 expr act 10µM*, ERG-DNA inh 0% and B2AR arrestin -1%.
`Cc1ccc2c(=O)cc(C(=O)Nc3ccc(S(=O)(=O)N4CCC(C)CC4)cc3)oc2c1C` gave ERG-DNA inh -6%.
Cn1nnnc1SCCCNCc1cc(Cl)ccc1OCc1ccccc1 was read as ERG-DNA inh 1%.
O=C(Nc1ccon1)c1cc2c(s1)CCCCCC2 was read as Mito fusion act -5%, BRCA1 expr act 10µM*, ERG-DNA inh 3% and B2AR arrestin 0%.
Cn1cccc1C(=O)OCC(=O)Nc1ccc2c(c1)OCCO2 was read as BRCA1 expr act 2µM*, ERG-DNA inh 17% and B2AR arrestin -1%.
`CCC1CCCCN1CCCNC(=O)c1ccc2c(c1)N(Cc1cccc(C)c1)C(=O)c1ccccc1S2(=O)=O` (stereo not drawn) gave BRCA1 expr act -53% and ERG-DNA inh -2%.
`O=C(OCc1ccc(Cl)c(Cl)c1)c1ccc[nH]1` gave Mito fusion act -2%, BRCA1 expr act 13µM*, ERG-DNA inh -9% and B2AR arrestin -1%.
`O=C(NCC(=O)N1CCCCC1)c1sc2ccccc2c1Cl` gave Mito fusion act 2%, BRCA1 expr act 4.5µM*, ERG-DNA inh 8% and B2AR arrestin 0%.
Screening CCN(CC)c1ccc(/C=C/c2ccc3ccccc3n2)cc1 returned BRCA1 expr act -71%.
For Cc1ccc(CCNC(=O)CCCn2c(=O)c3ccccc3n(Cc3ccccc3C)c2=O)cc1 the results were ERG-DNA inh -1%.
For COc1cc2c(cc1OC)/C(=C/c1ccc(Br)cc1)C(=O)OC2 the results were Mito fusion act 16µM*, BRCA1 expr act -65%, ERG-DNA inh 3% and B2AR arrestin -3%.
`COc1ccc2c(c1)CC/C2=N\OC(=O)c1ccccc1C` gave Mito fusion act 5%[9.22 µM], BRCA1 expr act 11µM*, ERG-DNA inh -7% and B2AR arrestin 0%.
Screening O=C(OCc1ccccc1)N1CCC2CC1c1cc(-c3ccccc3)ccc12 (stereo not drawn) returned BRCA1 expr act 19% and ERG-DNA inh 2%.
`O=C(CSc1cn(Cc2ccccc2)c2ccccc12)Nc1nccs1` gave Mito fusion act -1%, BRCA1 expr act 11µM*, ERG-DNA inh -5% and B2AR arrestin 0%.
For COc1cc2nc(N3CCN(C)CC3)nc(NC(C)C)c2cc1OC the results were BRCA1 expr act 4%.
`COc1ccc(OC)c(NC(=O)Cn2nc3c(cc2=O)CCCC3)c1` gave BRCA1 expr act -8% and ERG-DNA inh -5%.
`COc1ccccc1CNC(=O)C1CCCN(c2nnc(-n3c(C)ccc3C)s2)C1` (stereo not drawn) gave BRCA1 expr act 7% and ERG-DNA inh 2%.
CCSc1ccc(-c2ccc(C)cc2)nn1 was read as Mito fusion act 5%, BRCA1 expr act 2.5µM*, ERG-DNA inh 5% and B2AR arrestin 0%.
O=C(NCCc1ccc(Cl)cc1)c1ccc(CS(=O)Cc2cccc(Cl)c2)o1 (stereo not drawn) was read as ERG-DNA inh 3%.
`CSCCC(NC(=O)c1ccco1)C(=O)NCC1CCCCC1` (stereo not drawn) gave Mito fusion act -1%, BRCA1 expr act 2%, ERG-DNA inh 14% and B2AR arrestin 0%.
`Cc1ccc(S(=O)(=O)N2CCN(Cc3nc4ccc(C)cc4o3)CC2)c(C)c1` gave ERG-DNA inh 2%.
`Cn1c(COc2ccccc2)nc2ccccc21` gave Mito fusion act -8%, BRCA1 expr act 10µM*, ERG-DNA inh 2% and B2AR arrestin -1%.
O=C(c1ccccc1)c1cccc(NC(=O)c2ccco2)c1 was read as Mito fusion act 15%, BRCA1 expr act 11µM*, ERG-DNA inh -3% and B2AR arrestin 0%.
c1ccc2sc(N3CCCCC3)nc2c1 was read as BRCA1 expr act 4.5µM* and ERG-DNA inh -5%.

Screening data as filed in PubChem BioAssay.
